Experimental findings from PubChem BioAssay (Tox21) are described below.

Each structure is given as a SMILES string. Values without a mark were called inactive. Records with an inconclusive call do not appear. Calls of active or inactive are those of the source. Unless noted, calls come from the whole dose curve; as a rule, active = well fitted curve in the direction sought with a large enough effect in the repeat runs; inconclusive = weak or mixed curves; inactive = no such curve, though single readings can be large; an effect the other way counts as inactive or inconclusive.

Assay [1] can be described thus: qHTS assay for small molecules that induce genotoxicity in human embryonic kidney cells expressing luciferase-tagged ATAD5 (AID 651632). Note: nearly all actives have a fitted effect of over 15% in size. The method in brief: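 Luminescent reporter readout, HEK293T ATAD5-luc line: 16 hr drug exposure (37C, 5% CO2) followed by Amplite, 30 min RT.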
On the technique in general: In qHTS, concentration-response curves come from the screen itself.

Assay [2] can be described thus: qHTS assay for small molecule agonists of the p53 signaling pathway - cell viability (AID 651633; calls by dose curve; note: nearly all actives have a fitted effect of over 30% in size; note: potency is the fitted concentration of half-maximal effect). In a few lines: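 Viability counter-read: CellTiter-Glo luminescence (30 min, room temperature) in the same p53RE-bla plates. These plates had been exposed to compounds for 16 h at 37 C.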
Assay [3] in a line: qHTS assay for small molecules that induce genotoxicity in human embryonic kidney cells expressing luciferase-tagged ATAD5 - cell viability (AID 651634; calls by dose curve; note: nearly all actives have a fitted effect of over 25% in size; note: potency is the fitted concentration of half-maximal effect). In a few lines: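 Viability read: CellTiter-Fluor fluorescence, 30 min at 37C. Cells: HEK293T, luciferase-tagged ATAD5. Exposure: 15.5 hr, 37C, 5% CO2, compound or DMSO vehicle.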
Assay [4] in a line: qHTS assay for small molecule disruptors of the mitochondrial membrane potential - cell viability (AID 720634; calls by dose curve;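 note: human HepG2 liver cancer cells; series mostly up to about 83 µM; nearly all actives have a fitted effect of over 20% in size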). The method in brief:
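HepG2, 1 hr compound, 37 C. ATP luminescence via CellTiter-Glo, 30 min RT, same well as m-MPI.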

Assay [5] in a line: qHTS assay for small molecule disruptors of the mitochondrial membrane potential (AID 720635). Note: potency is the fitted concentration of half-maximal effect. In a few lines:
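Mitochondrial membrane potential tracked with Mito-MPS dye, red aggregates (ex 540/em 590 nm) against green monomers (ex 490/em 535 nm). Compound treatment 1 hr at 37C, dye 30 min in HepG2.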

Assay [6] can be described thus: qHTS assay to test for compound auto fluorescence at 590 nm (red) in HepG2 cells (AID 720674). The method in brief: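 Red autofluorescence (Ex/Em 540/590 nm, Rose Bengal sodium equivalents) was measured in HepG2 cells, 2,000 per well in MEM plus 10% FBS, plated overnight at 37 C. Readings were taken 1 hr after adding 23 nL compound or DMSO, at 37 C and 5% CO2.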
The nature of assay [7]: qHTS assay to test for compound auto fluorescence at 535 nm (green) in HepG2 cells (AID 720675).
The nature of assay [8]: qHTS assay to test for compound auto fluorescence at 590 nm (red) in HEK293 cells (AID 720679). In a few lines: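 Intensity at 540nm excitation and 590nm emission is reported as Rose Bengal sodium-equivalent autofluorescence. Measurements followed overnight exposure (37C, 5% CO2) of HEK293 cells, 2,000 per well, to 23 nL compound.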
Assay [9] in a line: qHTS assay for small molecule agonists of the p53 signaling pathway (AID 651631; calls by dose curve; note: nearly all actives have a fitted effect of over 15% in size). The method in brief:
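HCT-116 cells carrying a stable p53 response element–beta-lactamase reporter were plated, rested 5 h at 37 °C, then exposed to compound in DMSO for 16 h at 37 °C; reporter activity was read as FRET substrate fluorescence after 2 h at room temperature.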

Assay [10] can be described thus: qHTS assay to test for compound auto fluorescence at 460 nm (blue) in HEK293 cells (AID 720678). Note: potency is the fitted concentration of half-maximal effect. In a few lines: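 HEK293, 2,000 cells/well, 10% dialyzed FBS; attach 4-5 hr 37C; pin compound or DMSO; o/n 37C/5% CO2; fluorescence 405/460 nm; triamterene-equivalent units.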
Tags give direction and shape of the fitted curve or compound fluorescence and quenching.

As for `CC[C@H]1OC(=O)[C@H](C)[C@@H](O[C@H]2C[C@@](C)(OC)[C@@H](O)[C@H](C)O2)[C@H](C)[C@@H](O[C@@H]2O[C@H](C)C[C@H](N(C)C)[C@H]2O)[C@](C)(O)C[C@@H](C)/C(=N\OCOCCOC)[C@H](C)[C@@H](O)[C@]1(C)O`, the Potency result in assay [1], in assay [2], in assay [3] and in [5] was “inactive” throughout. Further, the compound was classed as inactive in assay [4], in assay [6], in assay [7] and in assay [8].
Turning to `C[C@H](CS)C(=O)N1CCC[C@H]1C(=O)O`, the Potency entry in assay [9] and in [3] was “inactive” each time. For the same compound, the result in assay [4], in [6], in assay [7] and in [8] was inactive.
For the compound `Cc1ccc(S(=O)(=O)NC(=O)NC2CCCCC2)cc1`, the Potency entry in assay [1], in assay [2], in [3], in assay [5] and in assay [10] was “inactive” throughout. For the same compound, the outcome in assay [4], in assay [6], in assay [7] and in assay [8] was inactive.
Consider `CCOC(=O)c1c(N)sc2c1CCN(Cc1ccccc1)C2`, for which the Potency result in assay [1], in [2] and in assay [3] was “inactive” in each case. The result in assay [6] and in assay [8] was inactive. Moreover, the Potency in [10] was 14.1 µM [fluorescent] (active).
For `CCCCCc1ccco1`, the Potency entry in assay [1], in assay [3] and in [10] was “inactive” throughout. The values for the Potency in assay [2] and in [5] were 39.8 µM (active) and 44.7 µM (active), respectively. Further, the result in assay [4], in assay [6] and in assay [8] was inactive.
With `CCCc1nc2c(C)cc(-c3nc4ccccc4n3C)cc2n1Cc1ccc(-c2ccccc2C(=O)O)cc1`, the Potency result in assay [1], in assay [2], in [3] and in [10] was “inactive” throughout. The outcome in [4], in assay [6], in assay [7] and in [8] was inactive.
In the case of `COc1cc(NCc2ccc3nc(N)nc(N)c3c2C)cc(OC)c1OC`, the Potency result in assay [1], in assay [3] and in assay [10] was “inactive” throughout. For the same compound, the Potency in [2] is 0.335 µM (active). The outcome in [4], in assay [6], in assay [7] and in assay [8] was inactive.
Turning to `OCC(CO)n1cnc(-c2ccc(F)cc2)c1-c1ccnc(Oc2ccccc2)n1`, the Potency result in assay [1], in assay [2], in [3] and in [10] was “inactive” in each case. For the same compound, the compound was called inactive in assay [4], in assay [6], in assay [7] and in assay [8].
With `Cc1ccc2c(c1)CCCN2`, the Potency result in assay [1], in assay [3], in assay [5] and in assay [10] was “inactive” each time. The compound was classed as inactive in assay [4], in [6], in [7] and in [8].
As for `O=C(O)c1cccc(C[C@@H]2COc3ccc(OCc4nc5cc(F)ccc5s4)cc3[C@@H]2O)c1`, the Potency result in [1], in assay [2] and in [3] was “inactive” throughout. For the same compound, the Potency in assay [5] is 54.5 µM (active). The result in assay [6], in assay [7] and in [8] was inactive.
On to `Nc1cccc2c(N)cccc12`, for which the Potency entry in [1], in assay [2], in [3] and in [10] was “inactive” in each case. Also, the compound was classed as inactive in assay [4], in [6] and in assay [8]. The Potency in assay [5] is 0.864 µM (active).
Regarding `Cc1ccc2c(c1[N+](=O)[O-])C(=O)c1ccccc1C2=O`, the Potency result in assay [1], in [2], in [3] and in [10] was “inactive” each time. In addition, the Potency in [5] was 1.2 µM (active). In addition, the call in assay [6], in assay [7] and in assay [8] was inactive.
On to `CCCCOC(=O)CCCCC(=O)OCCCC`, for which the Potency entry in assay [1], in assay [3], in [5] and in assay [10] was “inactive” throughout. Besides, the outcome in [4], in [6], in assay [7] and in assay [8] was inactive.
As to `CCN(CC)CCOc1ccccc1C(=O)CCc1ccccc1`, the Potency result in [1], in assay [2] and in [3] was “inactive” in each case. In addition, the result in assay [4], in assay [6], in assay [7] and in assay [8] was inactive.
For the compound `CCCCC(CC)COS(=O)(=O)O` (stereo unspecified), the Potency entry in assay [1], in [3], in assay [5] and in [10] was “inactive” each time. The outcome in assay [4], in [6], in [7] and in assay [8] was inactive.
For `Cc1ccc(N(CC2=NCCN2)c2cccc(O)c2)cc1`, the Potency entry in assay [1], in assay [2], in [3] and in [10] was “inactive” throughout. Also, the result in [6], in assay [7] and in [8] was inactive.
Take `COC(C)(C)OC`: the Potency result in assay [1], in assay [2], in assay [3] and in assay [10] was “inactive” throughout. The outcome in assay [4], in assay [6], in assay [7] and in assay [8] was inactive.
As for `O=C1CC[C@@H](C(=O)O)N1`, the Potency entry in [1], in assay [2], in [3] and in assay [10] was “inactive” throughout. Further, the call in assay [6], in assay [7] and in [8] was inactive.
With `CCCCCCCCCCCC(=O)OCC(O)CO` (stereo unspecified), the Potency result in [1], in assay [2], in assay [3] and in assay [10] was “inactive” each time. Also, the result in [4], in assay [6], in [7] and in assay [8] was inactive.
Turning to `C=Cc1ccc(OC(C)=O)cc1`, the Potency entry in [1], in assay [2], in assay [3] and in assay [10] was “inactive” throughout. In addition, the outcome in [4], in [6], in assay [7] and in assay [8] was inactive.
With `CC(CCc1ccc(O)cc1)NCCc1ccc(O)c(O)c1` (stereo unspecified), the Potency entry in [1], in [2], in assay [3] and in assay [10] was “inactive” in each case. Besides, the compound was called inactive in assay [6] and in [8].
Turning to `O=C(O)/C=C/c1ccc(O)c(O)c1`, the Potency entry in assay [1], in assay [2], in [3] and in [10] was “inactive” throughout. Moreover, the compound was called inactive in [4], in assay [6] and in [8].
Regarding `Cc1cc([N+](=O)[O-])ccc1N`, the Potency result in [1] and in assay [2] was “inactive” in each case. Besides, the Potency in assay [3] was 47.9 µM (active). For the same compound, the call in [4], in assay [6], in [7] and in assay [8] was inactive.
For the compound `CC(=O)OCCC(C)CC(C)(C)C` (stereo unspecified), the Potency entry in assay [1], in assay [3], in assay [5] and in assay [10] was “inactive” in each case. In addition, the result in assay [4], in assay [6], in assay [7] and in assay [8] was inactive.
